Compound activity deposited in PubChem BioAssay by several laboratories.
An excerpt weighted towards active compounds, which were near 1.2% of everything screened.
pCIP destab = p/CIP protein destabilization; Q05BA5; F442A p/CIP-EGFP cells, EGFP fluorescence, 16 h; decrease of EGFP signal, % at 10 µM; actives 0.01% (n = 290,000); AID 1984;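 active means EGFP signal decrease of at least 30% at 10 µM or well 3 SD below plate mean, unless failing retest; inactive means the rest, including hits failing retest or dose response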
VLA-4 inh = inhibition in a human VLA-4 binding assay. P13612. VLA-4 expressing cells, ligand binding flow cytometry. inhibition, % (about 7 µM as worked out from the volumes in the protocol). actives 0.2% (n = 330,000). AID 2557; in the data active means inhibition above about 50%
GASC-1 inh = inhibitors of human GASC-1 (JMJD2C) demethylase. Q9H3R0. GST-JMJD2C(1-420) H3K9me3 demethylation, DELFIA europium. inhibition, % at 2.35 µM. actives 0.069% (n = 330,000). AID 2099;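 active means more than half of a compound's replicate wells show inhibition beyond 50%, single wells judged on their own value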;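 further: signal counts dimethyl H3K9 product captured on neutravidin plate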
GPR7 antag = antagonists of human GPR7 (neuropeptides B/W receptor 1); GPR7-expressing cells, fluorescence antagonist assay; actives 1.1% (n = 290,000); AID 1861; inhibition, % at 4.4 µM; in the data active means inhibition above about 16%, passing the limit was not always enough;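 further: cells stimulated with the agonist NPW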
VLA-4 allo CP = human VLA-4 allosteric modulation in cherry picked compounds | inhibition, % at 6.7 µM | shares compounds with VLA-4 inh | U937 cells, HUTS-21 LIBS mAb binding, flow cytometry; LDV ligand present at threefold Kd | actives 2% (n = 1,300); in the data active means inhibition above about 40%
Large screens that a line does not name were inactive (follow-up assays come after a bar, where shown).

COC(=O)c1ccc([N+](=O)[O-])c(CS(=O)(=O)c2ccc(Cl)cc2)c1	none
COc1cc(CCCN2C(=O)C(=O)NC[C@@H]2CC2CCCCC2)cc(OC)c1OC	none (no result: pCIP destab, GPR7 antag)
CCCc1cc(C(=O)N2CCCC(C(=O)c3cc(C)c(OC)c(C)c3)C2)n(C)n1 (stereo not drawn)	VLA-4 inh 106 | VLA-4 allo CP inactive
Cc1cc(C(=O)CN2CCN(CC(=O)Nc3cccc(F)c3)CC2)c(C)n1C1CC1	none (no result: pCIP destab, GPR7 antag)
OCCC1CN(Cc2ccon2)CCN1Cc1ccc(F)c(F)c1 (stereo not drawn)	none
CC(C)(C)NC(=O)CON=C1c2ccccc2-c2ccccc21	none
COc1cc2c(c(OC)c1)C(c1cccc(OC)c1OC)CC(=O)N2 (stereo not drawn)	none | VLA-4 allo CP inactive
CCOC(=O)C1=C(C)N(C)C(=O)NC1c1cc2c(cc1[N+](=O)[O-])OCO2 (stereo not drawn)	none
COc1ccc(OC)c(NC(=O)C(CC(=O)O)NCc2ccco2)c1 (stereo not drawn)	none
COc1cc(N)c(Cl)cc1C(=O)OCC(=O)NCC1CCCCC1	none (no result: pCIP destab, GPR7 antag) | VLA-4 allo CP inactive
O=C(NCc1ccc(F)cc1)c1cc2c(cc1Cl)N1CCCCCC1=NS2(=O)=O	none (no result: pCIP destab, GPR7 antag)
COCCNC(=O)/C(C#N)=C/c1ccc(C(=O)O)cc1	none | VLA-4 allo CP inactive
COC(=O)C1=C(N)Oc2cc(C)n(CC3CCCO3)c(=O)c2C1c1ccccc1OC (stereo not drawn)	none
CC(=O)NC(=S)Nc1ccc(NC(=O)c2cccs2)cc1	none | VLA-4 allo CP inactive
Cn1c2ccccc2c2ncn(Cc3ccco3)c(=O)c21	VLA-4 inh 55 | VLA-4 allo CP inactive
COc1cc(CCCN2C(=O)C(=O)NC[C@@H]2C(C)O)cc(OC)c1OC (stereo partly drawn)	none (no result: GPR7 antag) | VLA-4 allo CP inactive
COc1ccc(OCC(=O)Nc2c3c(nn2-c2ccccc2)CS(=O)(=O)C3)cc1	none
CC(C)NC(=O)CCCC(=O)NC(C)C	none | VLA-4 allo CP inactive
COc1ccc(C(=O)OC(C)C(=O)NC(C)CCc2ccccc2)cc1OC (stereo not drawn)	none | VLA-4 allo CP inactive
COCCCC1CCN(Cc2nc(-c3ccccc3)no2)CC1	none | VLA-4 allo CP inactive
CCOc1c(OC)cccc1C1CC(=O)Nc2cc3c(cc21)OCCO3 (stereo not drawn)	none | VLA-4 allo CP inactive
CCc1ccc(OCc2nnc(SCC(=O)Nc3cccc(C(=O)N4CCOCC4)c3)o2)cc1	none | VLA-4 allo CP inactive
CNC(=O)CSc1nc2c([nH]c3ccccc32)c(=O)n1CCOC	VLA-4 inh 58 | VLA-4 allo CP inactive
COC(=O)C1=C(C(=O)OC)[C@@H]2N(Cc3ccccc3)c3ccccc3[C@@]23C[C@@H](C(=O)OC)N(C(=O)c2ccc(Br)cc2)C3=N1	none
O=C(Nc1ccc(Cl)cc1)C1C2C=CC3(O2)C1C(=O)N(CCCN1CCCCC1)C3C(=O)NC1CCCCC1 (stereo not drawn)	none
CC(Nc1ncnc2ccccc12)c1ccccc1 (stereo not drawn)	none
CCCCNC(=O)C(Cc1ccccc1)NS(=O)(=O)c1ccc2c(c1)c(=O)n(C)c(=O)n2C (stereo not drawn)	VLA-4 inh 50 | VLA-4 allo CP inactive
COc1cc2sc(-c3ccccc3OC)c(-c3ccc(OCCN4CCCCC4)cc3)c2cc1OC	none (no result: pCIP destab, GPR7 antag) | VLA-4 allo CP inactive
O=C(CSc1nnc(Cc2cc(=O)[nH]c(=O)[nH]2)n1-c1ccc(F)cc1)N1CCCCC1	none | VLA-4 allo CP inactive
CCNC(=O)C1CCCN1S(=O)(=O)c1ccc2ccccc2c1 (stereo not drawn)	none
Cc1cc(C)c(S(=O)(=O)c2ccc(F)cc2C)c(Cl)n1	none | VLA-4 allo CP inactive
COc1ccc(N2C(=O)CC(N3CCCCC3)C2=O)cc1 (stereo not drawn)	none | VLA-4 allo CP inactive
Cc1cc2c(cc1C)C(c1ccccc1F)CC(=O)N2 (stereo not drawn)	none
CC(C)(C)c1nnc(NC(=O)C2CC(=O)N(CCc3ccc(F)cc3)C2)s1 (stereo not drawn)	none
COc1cc(CCCN2C(=O)C(=O)NC[C@@H]2c2ccccc2)cc(OC)c1OC	VLA-4 inh 52 (no result: GPR7 antag) | VLA-4 allo CP inactive
CCCCCCNC1=NCCS1	VLA-4 inh 53 | VLA-4 allo CP inactive
COc1ccc(CN2CCC(C(=O)Nc3ccc(Oc4ccccc4)nc3)CC2)cc1F	none
O=C(O)c1c(C(=O)O)c(-c2ccc(F)cc2)n2c1CCC2	GASC-1 inh inconclusive | VLA-4 allo CP inactive
CCCOc1c(OC)cccc1C1CC(=O)Nc2cc(OC)c(OC)c(OC)c21 (stereo not drawn)	none
CC(C)(C)NCC(O)CON=C1c2ccccc2-c2ccccc21 (stereo not drawn)	VLA-4 inh 55 | VLA-4 allo CP inactive
O=[N+]([O-])c1ccc(CCn2ccnc2)cc1	none | VLA-4 allo CP inactive
